Results as given in the supplement of paper PMC4237247.

Test system: HeLa
Assay: percent cells in G2/M phase; higher = more G2/M arrest
Conditions: 10 µM; 20 h; hit class: G2/M-phase inhibitor
Protocol: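 HTS of 79,827 drug-like compounds at 10 uM. HeLa cells in 384-well plates were treated for 20 h, fixed, stained with Vybrant DyeCycle Green and scanned on an Acumen eX3 cytometer to give per-well cell cycle profiles. Only G2/M hits (>=67% G2/M) are listed.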

Structure (SMILES) | percent cells in G2/M phase [%]
O=C(CSc1nc2ccc([N+](=O)[O-])cc2s1)c1ccc(Cl)cc1 | 69.3
O=c1[nH]c(/C=C/c2ccccc2)nc2ccccc12 | 69.3
CC(=O)O[C@H]1C(=O)[C@@]2(C)[C@H]([C@H](OC(=O)c3ccccc3)[C@]3(O)C[C@H](OC(=O)[C@H](O)[C@@H](NC(=O)c4ccccc4)c4ccccc4)C(C)=C1C3(C)C)[C@]1(OC(C)=O)CO[C@@H]1C[C@@H]2O [Paclitaxel] | 75.7
COC(=O)Nc1nc2cc(Sc3ccccc3)ccc2[nH]1 [Fenbendazole] | 66.2
COC(=O)Nc1nc2cc(C(=O)c3ccccc3)ccc2[nH]1 [Mebendazole] | 76.8
O=C(O)c1ccccc1SC1CC(=O)N(c2ccc(Br)cc2)C1=O (centres undefined) | 75.3
COc1cc(NS(=O)(=O)c2ccc(NC(C)=O)cc2)c(OC)cc1Cl | 71
COc1cc(-c2onc3ccc(Cl)cc23)cc(OC)c1OC | 78.1
O=c1[nH]c(/C=C/c2ccccc2F)nc2ccccc12 | 76.3
CC(=O)Nc1ccc(Nc2nc(-c3c(C)nc4ccccn34)cs2)cc1 | 78
COc1ccccc1NC1=CC(=O)CC(c2ccccc2)C1 (centres undefined) | 70.1
COC(=O)Nc1nc2ccc(SC(C)C)cc2[nH]1 [Methiazole] | 72.9
CCN(CC)CCN1C(=O)C(=O)C(=C(O)c2ccccc2)C1c1ccccc1F (centres undefined) | 68.3
COc1ccc(/C=C/c2ccc3cccc(O)c3n2)cc1C | 71.7
